Reference: PubChem BioAssay AID743363 (Broad Institute, 2014)
Activity calls are given as the source filed them. No rule for the calls is given here.

Experiment: interference with FL-DTB/streptavidin displacement signal, dose response, counter-screen, biochemical, dry powder samples (AID 743363)
Settings: FL-DTB/streptavidin fluorescence displacement counter-screen, BioD coupled; series mostly up to 10 µM; activity, interference signal: at the top concentration

| Compound | activity, interference signal |
| --- | --- |
| CN1c2ccc(-c3cccc(F)c3)cc2[C@@H]2[C@@H](CCN2C(=O)c2ccc3c(c2)OCO3)[C@@H]1CO | -1.78% [at 5.6 µM] (inactive) |
| CC(=O)c1ccc(N2CCN(C(=O)c3cc4c(cc3Cl)OCO4)CC2)cc1 | 6.47% (inactive) |
| CC(=O)c1ccc(N2CCN(C(=O)c3ccc4c(c3)OCO4)CC2)cc1 | 1.39% (inactive) |
| CNC(=O)c1ccc(N2CCN(C(=O)c3ccc4c(c3)OCO4)CC2)cc1 | 2.15% (inactive) |
| O=C(c1ccc2c(c1)OCO2)N1CCN(c2ccc(S(=O)(=O)C(F)F)cc2)CC1 | 3.47% (inactive) |
| CN1c2ccc(-c3cccc(F)c3)cc2[C@H]2[C@H](CCN2C(=O)Nc2ccccc2F)[C@H]1CO | 0.917% (inactive) |
| O=C(c1ccc2c(c1)OCO2)N1CCN(c2ccc(S(=O)(=O)C(F)(F)F)cc2)CC1 | -1.88% (inactive) |
| O=C(c1ccc2c(c1)OCO2)N1CCN(c2ccc(OC(F)(F)F)cc2)CC1 | -5.37% (inactive) |
| CCC(=O)N1CC[C@@H]2[C@@H](CO)N(C)c3ccc(-c4ccc(F)cc4)cc3[C@@H]21 | -2.82% [at 4.6 µM] (inactive) |
| CN1c2ccc(-c3ccc(F)cc3)cc2[C@H]2[C@H](CCN2C(=O)Nc2ccc(F)cc2)[C@H]1CO | -3.2% (inactive) |
| CN1c2ccc(-c3cccc(F)c3)cc2[C@H]2[C@H](CCN2C(=O)c2ccc3c(c2)OCO3)[C@@H]1CO | 3.59% (inactive) |
| COc1cc(C(=O)N2CCN(c3ccc(C(C)=O)cc3)CC2)cc2c1OCO2 | -2.37% (inactive) |
| COc1cc2c(cc1C(=O)N1CCN(c3ccc(C(C)=O)cc3)CC1)OCO2 | 3.28% (inactive) |
| O=C(c1ccc2c(c1)OCO2)N1CCN(c2ccc(C(F)(F)F)cc2)CC1 | -1.48% (inactive) |
| CN1c2ccc(-c3ccc(F)cc3)cc2[C@H]2[C@H](CCN2C(=O)Cc2cccnc2)[C@H]1CO | 4.33% [at 9 µM] (inactive) |
| CC(=O)c1ccc(N2CCCN(C(=O)c3ccc4c(c3)OCO4)CC2)cc1 | -2.86% (inactive) |
| CC(=O)c1ccc(N2CCN(C(=O)c3cc4c(cc3C)OCO4)CC2)cc1 | -0.603% (inactive) |
| CC(=O)c1ccc(NCCNC(=O)c2ccc3c(c2)OCO3)cc1 | 0.593% (inactive) |
| CC(=O)c1ccc(N2CC3(CN(C(=O)c4ccc5c(c4)OCO5)C3)C2)cc1 | 0.065% (inactive) |
| CN1c2ccc(-c3ccc(F)cc3)cc2[C@H]2[C@H](CCN2C(=O)Cc2ccccn2)[C@H]1CO | -1.4% (inactive) |
| CN1c2ccc(-c3cccc(F)c3)cc2[C@H]2[C@H](CCN2C(=O)CCCCCCN)[C@H]1CO | -2.8% (inactive) |
| CC(=O)c1ccc(N2CCN(C(=O)c3cc(Cl)c4c(c3)OCO4)CC2)cc1 | -6.36% (inactive) |
| CNS(=O)(=O)c1ccc(N2CCN(C(=O)c3ccc4c(c3)OCO4)CC2)cc1 | -1.07% (inactive) |
| CC(=O)c1ccc(N2CCN(S(=O)(=O)c3ccc4c(c3)OCO4)CC2)cc1 | -0.756% (inactive) |
| CC(=O)c1ccc(N2CCN(C(=O)c3ccc4c(c3)OC(F)(F)O4)CC2)cc1 | 0.02% (inactive) |
| COc1ccccc1NC(=O)N1CC[C@@H]2[C@@H](CO)N(C)c3ccc(-c4cccc(F)c4)cc3[C@@H]21 | -1.86% (inactive) |
| CC(=O)c1ccc(N2CC3CC2CN3C(=O)c2ccc3c(c2)OCO3)cc1 (stereo not given) | -5.12% (inactive) |
| CC(=O)c1ccc(N2CCN(C(=O)c3ccc4c(c3)OC(C)(C)O4)CC2)cc1 | 1.9% (inactive) |
| CN(C)C(=O)c1ccc(N2CCN(C(=O)c3ccc4c(c3)OCO4)CC2)cc1 | 0.154% (inactive) |
| COc1ccc(NC(=O)N2CC[C@@H]3[C@@H](CO)N(C)c4ccc(-c5cccc(F)c5)cc4[C@@H]32)cc1 | -1.25% (inactive) |
